Source: PubChem
This is a sample that favours compounds with a hit; in the whole collection about 1.8% have one here.
MBNL1 CUG block: MBNL1-poly(CUG) RNA binding inhibition; Q9NR56; TR-FRET MBNL1-His/biotin-(CUG)12 binding, 665/545 ratio; Potency, µM (doses to about 57.5 µM), for inactives: at the top dose activity change, negative = inhibition, most hits filed as inhibitors; hit rate 0.036% among 280,000; active = well fitted inhibition curve with a large enough effect in the signal ratio, with a control signal flat, not every such curve was filed as active; inconclusive = small, poorly fitted or top-dose-only effect, or effect the other way, or a change in a side signal; inactive = no such curve, though single readings can be large or run the other way; the % refers to the signal ratio; also: potency is read from the fitted curve at half-maximal effect; % is scaled to controls: 0 for no effect and ±100 for the full control effect
Target sequence (Q9NR56 whole entry, looked up): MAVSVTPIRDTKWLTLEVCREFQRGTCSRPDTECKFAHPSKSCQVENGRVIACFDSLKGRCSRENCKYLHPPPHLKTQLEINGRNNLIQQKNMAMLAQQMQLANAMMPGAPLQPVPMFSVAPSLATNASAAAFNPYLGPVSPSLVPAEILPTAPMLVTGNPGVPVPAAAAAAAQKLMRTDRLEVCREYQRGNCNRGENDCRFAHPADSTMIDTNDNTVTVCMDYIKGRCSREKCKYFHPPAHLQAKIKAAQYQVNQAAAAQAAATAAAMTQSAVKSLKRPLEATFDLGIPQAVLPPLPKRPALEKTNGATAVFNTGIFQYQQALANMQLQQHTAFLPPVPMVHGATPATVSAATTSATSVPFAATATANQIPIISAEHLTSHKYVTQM
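TR-FRET between His-tagged MBNL1 and biotin-(CUG)12 RNA, detected with Tb anti-His antibody (0.055 ng/ul) and streptavidin-XL665 (5 nM), 60 min at room temperature. Compounds titrated 92 nM to 58 uM; 665/545 nm ratio normalized to buffer and complex controls.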
TCR act: activators of T cell receptors; primary human leukocytes, anti-CD3, IL-2 HTRF, 48 h; Potency, µM (doses to about 9.22 µM), for inactives: top-dose activation of IL-2 secretion, actives largely listed as activators; 330,000 tested, under 10 active; also: % of control where 0% means no effect
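1) Mix primary human leukocytes, a-CD3 beads and compound. 2) Incubate 48 hr. 3) Add HTRF IL-2 reagents (a-IL-2-K, a-IL-2-d2).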
Glioma ERSR ind: induces the endoplasmic reticulum stress response in human glioma cells. AID 602332. Potency, µM, without a hit: at the highest dose activation, usual class: activators. hit rate 0.02% among 420,000. U87-MG GRP78 promoter luciferase reporter, 16 h; also: potency is read from the fitted curve at half-maximal effect; series mostly up to about 76 µM; % of control where 0% means no effect; nearly all actives have a fitted effect of over 35% in size
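Stably transfected U87-MG human glioma cells carrying a GRP78-based luminescent sensor were seeded at 1000 cells/well, pin-dosed with compounds and incubated 16 h. Luciferase reagent was then added, and end-point luminescence was read after 10 min at room temperature.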
Mito fusion yeast: mitochondrial division inhibition or fusion activation | S. cerevisiae fusion-defective mutant growth rescue, CellTiterGlo 48 h | Potency, µM (top dose mostly 46.1 µM), for inactives: at the highest dose growth rescue (activation), most hits filed as activators | hit rate 0.23% among 320,000 | AID 485298; also: potency is read from the fitted curve at half-maximal effect; % of control where 0% means no effect; nearly all actives have a fitted effect of over 45% in size
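Yeast fusion mutant, YPEG (non-fermentable carbon), compound, 48 h at 37C non-permissive; CellTiterGlo added, 10 min RT, luminescence read. Rescued growth = division inhibition.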
ClpP mod: qHTS Assay for Activators of ClpP. purified B. subtilis ClpP, FRET peptide cleavage, 20 min. hit rate 1.9% among 340,000. ATP-dependent Clp protease proteolytic subunit (Bacillus subtilis (strain 168)), P80244. AID 651965, 2013. Potency, µM (series often up to 57.5 µM), for inactives: at the highest dose activity change, negative = active; active = well fitted falling curve with a large enough effect; inconclusive = small, poorly fitted or top-dose-only effect; inactive = no such curve, though single readings can be large or run the other way; also: potency is read from the fitted curve at half-maximal effect; the source files actives as falling curves though it sought activators and does not explain the sign; nearly all actives have a fitted effect of over 65% in size
Target sequence (P80244 whole entry, looked up): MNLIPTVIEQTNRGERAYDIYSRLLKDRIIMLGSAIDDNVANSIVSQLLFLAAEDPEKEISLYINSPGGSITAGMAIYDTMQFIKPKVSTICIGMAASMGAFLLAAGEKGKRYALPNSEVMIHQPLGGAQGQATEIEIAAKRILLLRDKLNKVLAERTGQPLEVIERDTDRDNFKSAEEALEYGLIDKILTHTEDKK
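Buffer: 100 mM Tris/HCl pH8, 100 mM KCl, 0.05% low protease BSA, 2.5% glycerol, 0.01% Tween-20. ClpP 10 microg/mL final; 20 min RT; delta FRET normalized to ADEP and DMSO controls.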
A-T KAP1 phos: potential ataxia-telangiectasia treatments restoring KAP-1 phosphorylation. F2112 A-T fibroblasts, KAP-1 phosphorylation AlphaLISA; neocarzinostatin DNA damage 30 min before lysis. Potency, µM (top dose mostly 57.5 µM), without a hit: at the top dose activation, hits mostly activators. hit rate 0.19% among 320,000; also: potency is read from the fitted curve at half-maximal effect; % of control where 0% means no effect; nearly all actives have a fitted effect of over 45% in size
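ATM-like activity read as KAP-1 phosphorylation via AlphaLISA donor/acceptor antibody pairs after lysis and 6 hr at 25C. Cells were ATM-null patient fibroblasts (F2112, hTERT), dosed 60 min, then exposed to the DSB inducer NCS for 30 min.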
* marks the source's active call; other numbers are inactive results; ? = inconclusive; / = not tested or not shown; [ ] = another dose, or the depositor's remark. Unless noted, calls follow the shape of the dose curve; as a rule, active = well fitted curve in the direction sought with a large enough effect; inconclusive = small, poorly fitted or top-dose-only effect, or another doubt; inactive = no such curve, though single readings can be large; an effect the other way counts as inactive or inconclusive.

SMILES	MBNL1 CUG block	TCR act	Glioma ERSR ind	Mito fusion yeast	ClpP mod	A-T KAP1 phos
CC1(C)Cc2[nH]c(=O)c(C#N)cc2CS1	14%	-5%	-4%	-2%	14µM*	10%
COc1ccc(/C=C/c2nc(C#N)c(NC3CCCCC3)o2)cc1OC	/	/	3%	/	5%	/
COc1ccc2c(C)cc(SCC(=O)Nc3c(C)n(C)n(-c4ccccc4)c3=O)nc2c1	-5%	-2%	0%	-3%	25µM*	10%
CC(C)(C)c1ccc(C(=O)N2CCC(NC(=O)c3ccccc3)CC2)cc1	-1%	5%	-4%	35µM*	1%	10%
CC1CCN(c2ncnc3c2c(-c2ccccc2)cn3-c2ccc(Br)cc2)CC1	/	/	-2%	/	-3%	/
COc1ccc(Cn2ccc3nc(C)c(C(=O)Nc4ccc(OC(F)(F)F)cc4)cc3c2=O)cc1	/	/	-5%	/	25µM*	/
O=C(/C=C/c1ccc(Cl)cc1)NCCCN1CCOCC1	18%	1%	-1%	-2%	0%	0%
COc1ccc2nc3oc(C(=O)N4CCC(C(N)=O)CC4)cc3cc2c1	?	-4%	2%	1%	28µM*	2%
CCCCNC(=O)CCCCCn1c(=O)[nH]c2cc(OC)c(OC)cc2c1=O	-11%	4%	-2%	2%	28µM*	-1%
O=c1c(C(c2ccc(Cl)cc2)c2c(O)nc3n(c2=O)CCS3)c(O)nc2n1CCS2	-12%	-3%	-2%	-2%	-3%	-8%
COc1ccc2oc(=O)c(-c3csc(-c4ccc(Br)cc4)n3)cc2c1	/	/	-4%	/	-29%	/
Cc1nc(-c2ccc(Cl)cc2)sc1C1(C)CC(c2ccccc2Br)=NO1 (configuration not stated)	/	0%	-1%	/	25µM*	/
CC1=C(C(=O)O)N2C(=O)[C@@H](NC(=O)[C@H](N)C3=CCC=CC3)[C@H]2SC1	/	/	-3%	/	/	/
CCOC(=O)CNc1c(-c2ccc(F)cc2)nc2cnccn12	?	/	-4%	5%	25µM*	24%
CC(C)(Oc1ccc(Cl)cc1)C(=O)N1CCN(c2ccccn2)CC1	1%	5%[46.1 µM]	-1%	14µM*	?	17%
CCOC(=O)c1c(-c2ccccc2)csc1NC(=O)CCN1CCOCC1	/	-9%[46.1 µM]	-5%	11µM*	-3%	12%
CC(C)CN(C(=O)COC(=O)c1cccnc1Cl)c1c(N)n(Cc2ccccc2)c(=O)[nH]c1=O	/	1%	2%	-7%	28µM*	-10%
CCC(=O)NC(c1ccccc1Cl)c1c(O)ccc2ccccc12 (configuration not stated)	?	1%[46.1 µM]	-5%	9%	-27%	-1%
Cc1cnccc1/C=C/c1ccc(N)cc1	/	/	-3%	/	-7%	/
COC(=O)c1ccc(C(=O)OC)c(NC(=O)COC(=O)C2CCCCC2)c1	-4%	0%	-2%	3%	?	15%
Cc1ccccc1C(=O)NC(C)c1nnc2n1CCN(Cc1ccc(F)cc1)CC2 (configuration not stated)	/	/	-4%	/	/	/
Cc1[nH]n2c(=O)c3c(nc2c1-c1ccc(Cl)cc1)CCC3	-9%	7%	7%	-1%	25µM*	-3%
COCCn1c(=NC(=O)c2ccc(S(=O)(=O)N3CCc4ccccc4C3)cc2)sc2cc(S(N)(=O)=O)ccc21	?	-1%	-1%	2%	14µM*	8%
CCN(CC)CCNC(=O)c1ccccc1N	8%	-27%	-1%	1%	10µM*	-9%
COc1cccc(CN2CCCC(c3nc(C)ncc3-c3ccc(F)cc3)C2)c1OC (configuration not stated)	/	/	-6%	/	/	/
SMILES	MBNL1 CUG block	TCR act	Glioma ERSR ind	Mito fusion yeast	ClpP mod	A-T KAP1 phos
CCOc1ccc(-c2oc3ccccc3c(=O)c2O)cc1OCC	/	/	-2%	/	32µM*	/
Cc1cc(NS(=O)(=O)c2ccc(NC(=O)c3ccccc3F)cc2)no1	/	5%	-1%	/	1%	-1%
CCCOC(=O)NCCCN(C)C	/	/	-6%	/	/	/
CC(C)OC(=O)c1ccc(COC(=O)c2cccc(-c3nnc(-c4ccccc4)o3)c2)cc1	-1%	-1%[46.1 µM]	-2%	-4%	?	-1%
COc1ccc(-c2nc(C#N)c(NCc3ccc(F)cc3)o2)cc1OC	5%	3%	-11%	-1%	-11%	2%
CCOC(=O)CSc1nc2cc(OCC)ccc2cc1C#N	9%	0%	8%	8%	16µM*	0%
CCCN1CCC(=O)N(CCSc2ccc(Br)cc2)CC1	/	/	-2%	/	/	/
Nc1ccc(C(=O)OCC(=O)Nc2ccc([N+](=O)[O-])cc2C(F)(F)F)cc1	?	-5%[46.1 µM]	-3%	?	22µM*	4%
CC1CCCN(C(=O)c2cc(-c3cccs3)nc3ccccc23)C1 (configuration not stated)	/	2%	-3%	/	/	1%
COc1cc2nc(N3CCOCC3)nc(NC3CC3)c2cc1OC	/	/	/	/	4%	/
COc1ccc(-n2c(CNC(=O)c3ccc(OC)cc3OC)nnc2SC)cc1	/	/	-2%	/	/	/
C/C=C(\C=C\[C@@H](C)C/C=C/CC/C=C/C=C\C[C@@H](OC)/C(C)=C\C=C(C)C)CC(=O)O	/	/	2%	/	/	/
Cc1noc(C)c1-c1ccc2ncnc(NCc3cccnc3)c2c1	/	/	1%	/	/	/
COc1ccc(-c2csc(NC(=O)c3ccccc3NS(=O)(=O)c3ccc(F)c(F)c3)n2)cc1	-2%	-2%	5%	-5%	/	7%
CC(NC(CCc1ccccc1)C(=O)O)C(=O)N1CCCC1C(=O)O (configuration not stated)	/	/	-4%	/	/	/
COc1ccc2[nH]cc(CCO)c2c1	/	/	-3%	/	/	/
